Assays:
[1] = target: High affinity nerve growth factor receptor (Homo sapiens) (UniProt P04629); details: at 1 µM;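 also: each value is the mean percent inhibition of TRKA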
[2] = target: BDNF/NT-3 growth factors receptor (Homo sapiens) (UniProt Q16620); details: at 0.1 µM
[3] = target: BDNF/NT-3 growth factors receptor (Homo sapiens) (UniProt Q16620); details: at 1 µM
[4] = target: NT-3 growth factor receptor (Homo sapiens) (UniProt Q16288); details: at 0.1 µM
[5] = target: NT-3 growth factor receptor (Homo sapiens) (UniProt Q16288); details: at 1 µM
[6] = target: T1, Tyrosine-protein kinase TXK (Homo sapiens) (UniProt P42681); details: at 0.1 µM
T1 sequence (whole entry): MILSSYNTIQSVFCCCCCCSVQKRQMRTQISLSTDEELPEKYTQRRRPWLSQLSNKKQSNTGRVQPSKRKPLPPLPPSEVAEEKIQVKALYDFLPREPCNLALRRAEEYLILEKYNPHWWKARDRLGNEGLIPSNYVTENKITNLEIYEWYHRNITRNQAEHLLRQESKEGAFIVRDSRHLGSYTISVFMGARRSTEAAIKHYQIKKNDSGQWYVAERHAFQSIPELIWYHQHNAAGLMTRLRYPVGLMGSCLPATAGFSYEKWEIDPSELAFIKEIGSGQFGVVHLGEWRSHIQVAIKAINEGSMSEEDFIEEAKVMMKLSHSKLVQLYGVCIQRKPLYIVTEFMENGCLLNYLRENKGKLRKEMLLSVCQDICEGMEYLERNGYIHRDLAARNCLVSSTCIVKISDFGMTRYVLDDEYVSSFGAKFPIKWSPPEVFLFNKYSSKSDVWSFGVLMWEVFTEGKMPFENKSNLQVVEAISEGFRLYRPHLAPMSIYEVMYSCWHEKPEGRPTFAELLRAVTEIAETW

[7] = target: T1, Tyrosine-protein kinase TXK (Homo sapiens); details: at 1 µM
[8] = target: Non-receptor tyrosine-protein kinase TYK2 (Homo sapiens) (UniProt P29597); details: at 0.1 µM;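 also: each value is a mean of the inhibition readings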
Non-receptor tyrosine-protein kinase TYK2 (Homo sapiens), sequence (P29597 whole entry): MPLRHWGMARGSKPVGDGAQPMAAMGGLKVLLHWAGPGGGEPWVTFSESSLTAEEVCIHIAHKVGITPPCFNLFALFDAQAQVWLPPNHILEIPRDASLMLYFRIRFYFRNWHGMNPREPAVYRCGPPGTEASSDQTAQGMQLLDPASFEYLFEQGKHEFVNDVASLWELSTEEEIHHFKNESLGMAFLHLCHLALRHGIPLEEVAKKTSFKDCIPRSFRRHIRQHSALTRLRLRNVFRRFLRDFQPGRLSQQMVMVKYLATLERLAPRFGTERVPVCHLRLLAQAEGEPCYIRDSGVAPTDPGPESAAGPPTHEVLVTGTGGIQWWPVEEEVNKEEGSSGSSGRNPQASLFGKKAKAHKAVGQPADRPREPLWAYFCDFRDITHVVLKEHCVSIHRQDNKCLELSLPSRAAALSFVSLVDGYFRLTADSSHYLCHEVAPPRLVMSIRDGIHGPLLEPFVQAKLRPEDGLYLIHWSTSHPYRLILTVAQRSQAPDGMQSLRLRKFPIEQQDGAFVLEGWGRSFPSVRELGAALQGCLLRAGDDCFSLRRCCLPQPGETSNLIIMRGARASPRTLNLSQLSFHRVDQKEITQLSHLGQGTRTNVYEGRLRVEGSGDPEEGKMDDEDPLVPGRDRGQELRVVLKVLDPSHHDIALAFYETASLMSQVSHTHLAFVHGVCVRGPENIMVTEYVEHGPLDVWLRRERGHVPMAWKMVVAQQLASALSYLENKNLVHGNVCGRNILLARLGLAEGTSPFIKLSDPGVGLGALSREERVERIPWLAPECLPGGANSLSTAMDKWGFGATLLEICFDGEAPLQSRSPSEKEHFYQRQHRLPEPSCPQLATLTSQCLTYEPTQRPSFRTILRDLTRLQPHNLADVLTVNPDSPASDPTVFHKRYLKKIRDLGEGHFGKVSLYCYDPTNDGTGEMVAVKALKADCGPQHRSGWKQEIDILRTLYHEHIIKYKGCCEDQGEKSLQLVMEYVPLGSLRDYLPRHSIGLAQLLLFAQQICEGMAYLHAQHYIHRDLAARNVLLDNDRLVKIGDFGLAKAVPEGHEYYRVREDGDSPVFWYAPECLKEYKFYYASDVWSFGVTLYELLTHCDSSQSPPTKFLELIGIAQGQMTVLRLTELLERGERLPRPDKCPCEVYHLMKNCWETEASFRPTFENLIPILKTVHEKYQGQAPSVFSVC

[9] = target: T2, Dual specificity protein kinase TTK (Homo sapiens) (UniProt P33981); details: at 1 µM;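 also: reported figures are mean TTK inhibition at 1 µM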
T2 sequence (whole entry): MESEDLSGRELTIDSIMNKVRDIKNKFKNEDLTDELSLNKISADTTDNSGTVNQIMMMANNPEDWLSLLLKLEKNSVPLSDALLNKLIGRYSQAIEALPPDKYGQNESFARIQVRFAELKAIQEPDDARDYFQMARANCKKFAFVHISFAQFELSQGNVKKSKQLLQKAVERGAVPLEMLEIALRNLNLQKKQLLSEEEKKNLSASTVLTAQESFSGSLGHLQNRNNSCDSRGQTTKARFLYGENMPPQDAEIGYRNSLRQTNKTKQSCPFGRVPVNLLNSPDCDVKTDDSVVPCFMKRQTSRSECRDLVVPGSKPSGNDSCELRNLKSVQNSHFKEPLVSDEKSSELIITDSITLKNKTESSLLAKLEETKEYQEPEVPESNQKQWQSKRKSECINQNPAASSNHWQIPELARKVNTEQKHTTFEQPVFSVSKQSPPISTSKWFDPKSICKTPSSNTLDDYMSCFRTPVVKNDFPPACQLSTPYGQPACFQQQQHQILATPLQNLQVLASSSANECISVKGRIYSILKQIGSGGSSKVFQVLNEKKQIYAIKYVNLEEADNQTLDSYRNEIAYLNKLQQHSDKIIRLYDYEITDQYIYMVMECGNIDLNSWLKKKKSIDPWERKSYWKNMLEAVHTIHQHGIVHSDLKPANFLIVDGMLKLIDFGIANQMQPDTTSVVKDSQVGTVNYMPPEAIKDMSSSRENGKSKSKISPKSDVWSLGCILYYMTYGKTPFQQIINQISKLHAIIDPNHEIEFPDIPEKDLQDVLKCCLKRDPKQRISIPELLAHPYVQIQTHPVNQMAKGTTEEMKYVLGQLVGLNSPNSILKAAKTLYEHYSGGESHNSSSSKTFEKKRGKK

[10] = target: T3, Aurora kinase A (Homo sapiens) (UniProt O14965); details: at 0.1 µM
T3 sequence (whole entry): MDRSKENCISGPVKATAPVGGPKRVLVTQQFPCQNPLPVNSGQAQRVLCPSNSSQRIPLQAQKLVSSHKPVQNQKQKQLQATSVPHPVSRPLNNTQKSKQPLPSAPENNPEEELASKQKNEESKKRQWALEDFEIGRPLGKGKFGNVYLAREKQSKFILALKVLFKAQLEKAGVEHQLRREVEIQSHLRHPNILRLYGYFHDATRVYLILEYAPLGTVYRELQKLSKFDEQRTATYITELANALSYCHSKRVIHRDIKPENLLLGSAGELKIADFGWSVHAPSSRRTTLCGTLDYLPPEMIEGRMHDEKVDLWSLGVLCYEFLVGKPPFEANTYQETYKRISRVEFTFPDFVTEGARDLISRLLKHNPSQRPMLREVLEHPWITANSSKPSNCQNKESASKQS

[11] = target: T3, Aurora kinase A (Homo sapiens); details: at 1 µM
[12] = target: Aurora kinase B (Homo sapiens) (UniProt Q96GD4); details: at 0.1 µM
Aurora kinase B (Homo sapiens), sequence (Q96GD4 whole entry): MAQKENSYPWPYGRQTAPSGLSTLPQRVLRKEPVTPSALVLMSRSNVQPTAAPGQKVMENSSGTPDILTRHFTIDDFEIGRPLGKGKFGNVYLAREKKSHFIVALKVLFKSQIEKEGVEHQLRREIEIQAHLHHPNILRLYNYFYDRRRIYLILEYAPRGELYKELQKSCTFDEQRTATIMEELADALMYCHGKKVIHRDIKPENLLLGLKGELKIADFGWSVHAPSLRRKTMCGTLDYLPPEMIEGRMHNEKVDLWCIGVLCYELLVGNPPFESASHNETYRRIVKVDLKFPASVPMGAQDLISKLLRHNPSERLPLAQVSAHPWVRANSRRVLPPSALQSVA

[13] = target: Aurora kinase B (Homo sapiens) (UniProt Q96GD4); details: at 1 µM
[14] = target: T4, Aurora kinase C (Homo sapiens) (UniProt Q9UQB9); details: at 0.1 µM
T4 sequence (whole entry): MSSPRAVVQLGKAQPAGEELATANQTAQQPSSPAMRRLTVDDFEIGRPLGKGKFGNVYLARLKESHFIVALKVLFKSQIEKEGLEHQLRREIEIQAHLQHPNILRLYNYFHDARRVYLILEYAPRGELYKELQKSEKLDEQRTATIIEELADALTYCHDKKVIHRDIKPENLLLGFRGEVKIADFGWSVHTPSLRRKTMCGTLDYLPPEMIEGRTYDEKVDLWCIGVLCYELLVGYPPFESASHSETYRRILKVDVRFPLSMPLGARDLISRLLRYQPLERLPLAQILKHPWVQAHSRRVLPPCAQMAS

[15] = target: T4, Aurora kinase C (Homo sapiens); details: at 1 µM
[16] = target: Serine/threonine-protein kinase 10 (Homo sapiens) (UniProt O94804); details: at 0.1 µM
Serine/threonine-protein kinase 10 (Homo sapiens), sequence (O94804 whole entry, looked up): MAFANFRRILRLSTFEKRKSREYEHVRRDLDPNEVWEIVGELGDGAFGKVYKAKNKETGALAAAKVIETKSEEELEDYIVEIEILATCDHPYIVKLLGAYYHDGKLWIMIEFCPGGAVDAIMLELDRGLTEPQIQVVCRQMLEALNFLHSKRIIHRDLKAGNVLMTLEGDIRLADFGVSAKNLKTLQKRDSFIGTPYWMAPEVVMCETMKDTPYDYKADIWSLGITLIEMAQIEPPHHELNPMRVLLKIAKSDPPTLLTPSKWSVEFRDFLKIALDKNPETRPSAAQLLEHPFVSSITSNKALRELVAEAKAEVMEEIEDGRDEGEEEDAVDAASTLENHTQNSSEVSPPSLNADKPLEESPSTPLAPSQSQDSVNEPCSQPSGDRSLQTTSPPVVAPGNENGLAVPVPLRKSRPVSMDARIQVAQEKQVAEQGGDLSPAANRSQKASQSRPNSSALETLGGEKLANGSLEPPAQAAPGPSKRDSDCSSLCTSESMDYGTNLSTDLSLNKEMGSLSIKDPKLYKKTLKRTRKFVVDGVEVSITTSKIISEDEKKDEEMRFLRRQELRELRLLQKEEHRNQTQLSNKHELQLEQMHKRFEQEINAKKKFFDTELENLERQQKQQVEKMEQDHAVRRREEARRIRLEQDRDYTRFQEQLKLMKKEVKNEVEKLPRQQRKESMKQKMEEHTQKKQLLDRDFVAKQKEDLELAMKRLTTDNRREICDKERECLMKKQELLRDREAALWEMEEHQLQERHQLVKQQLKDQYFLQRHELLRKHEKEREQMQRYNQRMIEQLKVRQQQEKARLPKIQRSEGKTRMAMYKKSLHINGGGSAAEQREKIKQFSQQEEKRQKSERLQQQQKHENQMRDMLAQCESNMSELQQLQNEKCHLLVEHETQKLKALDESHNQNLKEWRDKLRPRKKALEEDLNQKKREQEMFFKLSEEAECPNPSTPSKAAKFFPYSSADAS

[17] = target: Serine/threonine-protein kinase 10 (Homo sapiens) (UniProt O94804); details: at 1 µM
[18] = target: T5, Mitogen-activated protein kinase kinase kinase kinase 2 (Homo sapiens) (UniProt Q12851); details: at 0.1 µM
T5 sequence (whole entry): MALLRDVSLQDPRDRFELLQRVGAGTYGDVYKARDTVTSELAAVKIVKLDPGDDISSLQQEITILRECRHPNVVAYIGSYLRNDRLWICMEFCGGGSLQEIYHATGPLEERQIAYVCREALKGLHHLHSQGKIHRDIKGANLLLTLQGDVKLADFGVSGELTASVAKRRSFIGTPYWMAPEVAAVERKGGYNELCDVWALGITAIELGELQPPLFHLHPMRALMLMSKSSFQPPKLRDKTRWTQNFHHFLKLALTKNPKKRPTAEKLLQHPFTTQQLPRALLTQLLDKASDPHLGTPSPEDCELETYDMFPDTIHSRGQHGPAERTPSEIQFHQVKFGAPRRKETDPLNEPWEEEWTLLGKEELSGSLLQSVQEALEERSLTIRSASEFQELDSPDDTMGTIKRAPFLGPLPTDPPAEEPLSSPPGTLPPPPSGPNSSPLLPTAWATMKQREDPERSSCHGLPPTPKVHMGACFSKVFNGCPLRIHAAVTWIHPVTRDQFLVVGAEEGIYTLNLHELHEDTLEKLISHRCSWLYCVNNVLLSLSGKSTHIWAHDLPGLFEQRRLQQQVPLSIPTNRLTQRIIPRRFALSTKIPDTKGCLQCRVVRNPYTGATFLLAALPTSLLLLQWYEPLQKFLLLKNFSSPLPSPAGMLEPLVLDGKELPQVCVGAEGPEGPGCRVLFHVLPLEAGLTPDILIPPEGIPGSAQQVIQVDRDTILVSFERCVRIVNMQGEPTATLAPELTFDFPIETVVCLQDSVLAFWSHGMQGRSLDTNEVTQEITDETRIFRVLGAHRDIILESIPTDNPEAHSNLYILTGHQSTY

[19] = target: T5, Mitogen-activated protein kinase kinase kinase kinase 2 (Homo sapiens); details: at 1 µM
[20] = target: Mitogen-activated protein kinase kinase kinase kinase 4 (Homo sapiens) (UniProt O95819); details: at 0.1 µM

High affinity nerve growth factor receptor (Homo sapiens), sequence (P04629 33-796 limits assumed): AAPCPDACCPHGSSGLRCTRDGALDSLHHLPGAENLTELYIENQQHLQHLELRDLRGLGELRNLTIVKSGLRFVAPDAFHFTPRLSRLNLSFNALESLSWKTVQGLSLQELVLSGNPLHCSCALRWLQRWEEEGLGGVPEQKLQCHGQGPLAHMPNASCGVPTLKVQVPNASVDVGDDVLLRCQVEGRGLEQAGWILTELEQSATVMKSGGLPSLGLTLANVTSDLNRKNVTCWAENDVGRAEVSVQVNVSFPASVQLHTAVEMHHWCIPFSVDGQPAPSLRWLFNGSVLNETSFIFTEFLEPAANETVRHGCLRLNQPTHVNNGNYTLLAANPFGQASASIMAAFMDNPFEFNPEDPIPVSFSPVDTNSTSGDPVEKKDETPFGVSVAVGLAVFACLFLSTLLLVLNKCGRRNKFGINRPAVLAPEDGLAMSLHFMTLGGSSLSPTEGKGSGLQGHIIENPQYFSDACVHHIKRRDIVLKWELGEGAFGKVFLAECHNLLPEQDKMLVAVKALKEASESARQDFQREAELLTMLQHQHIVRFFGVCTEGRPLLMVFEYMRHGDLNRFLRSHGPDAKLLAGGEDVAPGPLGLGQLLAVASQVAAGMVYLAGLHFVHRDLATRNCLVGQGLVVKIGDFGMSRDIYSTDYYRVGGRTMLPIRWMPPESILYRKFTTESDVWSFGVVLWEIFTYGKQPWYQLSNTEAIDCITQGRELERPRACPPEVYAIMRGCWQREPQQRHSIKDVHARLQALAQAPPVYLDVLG
NT-3 growth factor receptor (Homo sapiens), sequence (Q16288 32-839 limits assumed): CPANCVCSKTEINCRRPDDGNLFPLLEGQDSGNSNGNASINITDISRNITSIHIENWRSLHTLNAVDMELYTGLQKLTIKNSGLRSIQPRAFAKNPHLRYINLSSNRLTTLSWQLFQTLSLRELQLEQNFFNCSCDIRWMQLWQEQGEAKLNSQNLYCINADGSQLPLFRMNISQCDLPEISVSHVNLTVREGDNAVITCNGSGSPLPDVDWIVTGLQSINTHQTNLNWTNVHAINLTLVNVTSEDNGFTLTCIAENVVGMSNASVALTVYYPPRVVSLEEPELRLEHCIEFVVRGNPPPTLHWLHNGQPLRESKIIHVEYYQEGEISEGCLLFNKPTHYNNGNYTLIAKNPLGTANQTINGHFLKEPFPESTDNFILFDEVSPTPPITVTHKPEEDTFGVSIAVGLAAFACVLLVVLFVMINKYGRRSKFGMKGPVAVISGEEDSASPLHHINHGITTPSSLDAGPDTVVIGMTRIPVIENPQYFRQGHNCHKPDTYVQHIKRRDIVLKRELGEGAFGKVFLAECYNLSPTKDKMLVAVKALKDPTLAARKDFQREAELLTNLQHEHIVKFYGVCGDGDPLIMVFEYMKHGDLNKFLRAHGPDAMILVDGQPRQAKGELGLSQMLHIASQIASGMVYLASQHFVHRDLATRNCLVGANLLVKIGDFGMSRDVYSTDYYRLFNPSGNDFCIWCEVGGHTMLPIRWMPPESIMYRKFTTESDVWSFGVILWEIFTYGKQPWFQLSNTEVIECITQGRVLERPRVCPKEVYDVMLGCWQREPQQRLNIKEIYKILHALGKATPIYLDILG
BDNF/NT-3 growth factors receptor (Homo sapiens), sequence (Q16620 32-822 limits assumed): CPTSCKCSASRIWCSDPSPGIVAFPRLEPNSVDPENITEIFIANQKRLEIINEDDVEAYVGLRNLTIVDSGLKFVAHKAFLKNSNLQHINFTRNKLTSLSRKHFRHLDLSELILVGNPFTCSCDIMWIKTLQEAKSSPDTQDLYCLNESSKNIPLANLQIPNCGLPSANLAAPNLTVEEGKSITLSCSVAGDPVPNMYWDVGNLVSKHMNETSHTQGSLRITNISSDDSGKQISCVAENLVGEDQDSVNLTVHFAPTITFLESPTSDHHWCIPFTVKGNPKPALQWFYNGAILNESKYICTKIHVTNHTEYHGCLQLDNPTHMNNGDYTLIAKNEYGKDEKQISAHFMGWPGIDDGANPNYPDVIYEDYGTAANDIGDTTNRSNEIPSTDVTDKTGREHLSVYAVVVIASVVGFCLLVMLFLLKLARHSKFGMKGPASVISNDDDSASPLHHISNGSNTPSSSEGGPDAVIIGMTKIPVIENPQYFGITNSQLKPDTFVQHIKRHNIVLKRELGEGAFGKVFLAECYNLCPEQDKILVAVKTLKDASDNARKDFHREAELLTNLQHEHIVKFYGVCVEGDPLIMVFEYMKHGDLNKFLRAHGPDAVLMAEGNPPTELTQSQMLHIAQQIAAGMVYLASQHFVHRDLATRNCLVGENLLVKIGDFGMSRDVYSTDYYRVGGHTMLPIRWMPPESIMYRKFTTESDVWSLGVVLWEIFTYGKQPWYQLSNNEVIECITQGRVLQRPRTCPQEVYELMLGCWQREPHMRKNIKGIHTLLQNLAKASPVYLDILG

| Structure (SMILES) | inhibition [1] [%] | inhibition [2] [%] | inhibition [3] [%] | inhibition [4] [%] | inhibition [5] [%] | inhibition [6] [%] | inhibition [7] [%] | inhibition [8] [%] | inhibition [9] [%] | inhibition [10] [%] | inhibition [11] [%] | inhibition [12] [%] | inhibition [13] [%] | inhibition [14] [%] | inhibition [15] [%] | inhibition [16] [%] | inhibition [17] [%] | inhibition [18] [%] | inhibition [19] [%] | inhibition [20] [%] |
| --- | --- | --- | --- | --- | --- | --- | --- | --- | --- | --- | --- | --- | --- | --- | --- | --- | --- | --- | --- | --- |
| COc1cc(/C=N/Nc2ncnc3[nH]ncc23)ccc1O | 3.15 | 3.49 | 10.7 | 2.95 | 11.2 | 5.2 | 24.9 | -2.44 | 13.4 | 6.3 | 55.1 | 9.45 | 42.1 | 6.8 | 66 | 5.88 | 19.5 | 1.7 | 9.66 | 7.81 |
| COc1cc(N2CCN(C(C)C)CC2)ccc1Nc1nc(Nc2ccc(F)cc2C(N)=O)c2cc[nH]c2n1 | 4.26 | -0.6 | 3.09 | -0.87 | -0.43 | 8.7 | 5.7 | -1.63 | 85.6 | 2.91 | 4.58 | 2.99 | 2.23 | 0.8 | 2.67 | 3.31 | 11.8 | 4.5 | 31.1 | 18.1 |
| COc1ccc(-c2oc3ncnc(N)c3c2-c2ccc(NC(=O)Nc3cc(C(F)(F)F)ccc3F)cc2)cc1 | 98.4 | 88.4 | 101 | 87.2 | 98.5 | 3.68 | 8.48 | -5.26 | 14.6 | 1.73 | 49.5 | 8.53 | 46.2 | 3.56 | 76.2 | 49.5 | 91.3 | 8.42 | 47.2 | 5.29 |
| Fc1ccc(-c2cc(-c3c[nH]nc3-c3ccccn3)ccn2)cc1 | 0.04 | 4.04 | 4.77 | 4.06 | 3.45 | 3.64 | 2.28 | -1.71 | 9.65 | 3.15 | 4.79 | 2.48 | 5.17 | -0.57 | -4.87 | 6.15 | 11.2 | -0.05 | 1.6 | 13.7 |
| COc1cc2ncn(-c3cc(OCc4ccccc4C(F)(F)F)c(C(=O)N(C)C)s3)c2cc1OC | 8.1 | -0.07 | 7.43 | 5.43 | 16.2 | 1.47 | 3.4 | -4.64 | 10.4 | 0.68 | 9.82 | 5.54 | 31.1 | 3.22 | 46.2 | 12.9 | 55.8 | 0.57 | 2.23 | 0.42 |
| COC(=O)Nc1nc2ccc(Oc3ccc(NC(=O)Nc4cccc(Cl)c4)cc3)cc2[nH]1 | 41.6 | 8.53 | 22 | 11.7 | 26.1 | 0.76 | 2.29 | 2 | 3.42 | 2.85 | 0.65 | 16 | 22.7 | 16.6 | 35.3 | 14.1 | 27.1 | 0.77 | 7.45 | 0.19 |
| Clc1ccc(-c2nn3ncccc3c2-c2ccnc(Nc3ccccc3)n2)cc1 | 6 | 2.34 | 3.72 | 1.69 | 2.21 | 3.54 | 14.9 | 0.28 | 4.5 | 0.9 | 25.5 | 3.6 | 20.2 | 1.35 | 36.1 | 4.2 | 40.8 | 1.09 | 5.08 | 5.07 |
| CN1CCC(n2cnc(-c3ccc(F)cc3)c2-c2ccnc(Nc3ccccc3)n2)CC1 | 1.74 | 0.31 | 1.95 | 1.52 | 3.75 | 3.25 | 5.32 | 1.84 | 8.53 | 2.13 | 5.7 | 3.55 | 3.9 | 0.71 | -2.98 | 2.62 | 8.59 | 1.51 | 10.3 | 4.88 |
| COc1ccc(-c2cc3c(N)ncnc3o2)cc1 | 2.94 | -0.36 | 1.81 | 0.53 | 0.25 | 0.91 | 2.2 | -0.95 | 0.09 | 0.51 | 1.33 | -0.85 | 11.7 | 1.13 | 16.7 | -1.35 | 0.33 | 2.31 | 4.72 | 2 |
| CCn1c(-c2nonc2N)nc2c(C#CC(C)(C)O)ncc(OC3CCNCC3)c21 | 3.24 | 1.42 | 1.02 | 2.31 | -0.14 | 6.03 | 3.86 | 0.42 | 7.59 | 4.24 | 0.96 | 2.65 | 1.85 | 1.48 | 3.1 | 3.27 | 11.2 | 2.3 | 3.12 | 2.72 |
| NS(=O)(=O)c1ccc(Nc2ncc(-c3ccccc3)o2)cc1 | 8.51 | 5.29 | 15.4 | 3.31 | 16.7 | 4.63 | 5.69 | -1.15 | 13.2 | 8.3 | 67.2 | 5.18 | 24.7 | 6.57 | 54.5 | 5.53 | 11.7 | 1.1 | 8.73 | 12.4 |
| CCn1c(-c2nonc2N)nc2ccccc21 | 2.11 | 1.05 | -0.82 | 0.03 | 0.89 | 3.75 | 6.72 | -1.66 | 7.51 | 2.42 | 7.95 | 0.55 | 5.64 | -0.58 | 11.2 | 2.59 | 6.5 | 0.98 | 3.67 | 4.69 |
| CCN1CCC(CC(=O)Nc2n[nH]c3nnc(-c4cccc(F)c4F)cc23)CC1 | -2.79 | 0.47 | 0.8 | 0.17 | 0.31 | -0.72 | 3.03 | 0.26 | 1.38 | 3.98 | 2.34 | 0.22 | 4.4 | 1.43 | 4.58 | 3.88 | 4.08 | 0.29 | 5.3 | 2.42 |
